# 3T3 cytotox – NIH 3T3 cell cytotoxicity | NIH 3T3 viability, CellTiter-Glo ATP luminescence, 48-72 h | Potency, µM (titrated, usually from 96.7 µM), for the others: at the top dose activity change, negative = cytotoxicity, hits mostly inhibitors | 4.3% of 94,000 active | AID 1345082; further: nearly all actives have a fitted effect of over 55% in size
#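 NIH 3T3 cells at 400 cells/well received 23 nL of compound by pintool and were incubated 48 or 72 h at 37 °C. Viability was read as ATP-coupled CellTiter-Glo luminescence.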
# Luciferase inh – inhibitors of firefly (Photinus pyralis) luciferase; purified P. pyralis luciferase, luminescence, biochemical; Potency, µM (highest dose often 115 µM), actives largely listed as inhibitors; 2.5% of 76,000 active; further: nearly all actives have a fitted effect of over 65% in size
#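 Inhibitors were tested against purified firefly luciferase in a biochemical, low-substrate format (both substrates at 10uM) and luminescence measured with a CCD imager.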
# NPR1 antag – blocks ANP-stimulated signaling of human Npr1 receptor | AID 1347048 | Potency, µM (series often up to 46.3 µM), inactives show at the top dose activity change, negative = inhibition, most hits filed as inhibitors | 1.6% of 76,000 active | HEK293 hNpr1 GloSensor cGMP, ANP-stimulated luminescence | P16066; calls by dose curve; further: nearly all actives have a fitted effect of over 60% in size
# Target sequence (P16066 whole entry, looked up): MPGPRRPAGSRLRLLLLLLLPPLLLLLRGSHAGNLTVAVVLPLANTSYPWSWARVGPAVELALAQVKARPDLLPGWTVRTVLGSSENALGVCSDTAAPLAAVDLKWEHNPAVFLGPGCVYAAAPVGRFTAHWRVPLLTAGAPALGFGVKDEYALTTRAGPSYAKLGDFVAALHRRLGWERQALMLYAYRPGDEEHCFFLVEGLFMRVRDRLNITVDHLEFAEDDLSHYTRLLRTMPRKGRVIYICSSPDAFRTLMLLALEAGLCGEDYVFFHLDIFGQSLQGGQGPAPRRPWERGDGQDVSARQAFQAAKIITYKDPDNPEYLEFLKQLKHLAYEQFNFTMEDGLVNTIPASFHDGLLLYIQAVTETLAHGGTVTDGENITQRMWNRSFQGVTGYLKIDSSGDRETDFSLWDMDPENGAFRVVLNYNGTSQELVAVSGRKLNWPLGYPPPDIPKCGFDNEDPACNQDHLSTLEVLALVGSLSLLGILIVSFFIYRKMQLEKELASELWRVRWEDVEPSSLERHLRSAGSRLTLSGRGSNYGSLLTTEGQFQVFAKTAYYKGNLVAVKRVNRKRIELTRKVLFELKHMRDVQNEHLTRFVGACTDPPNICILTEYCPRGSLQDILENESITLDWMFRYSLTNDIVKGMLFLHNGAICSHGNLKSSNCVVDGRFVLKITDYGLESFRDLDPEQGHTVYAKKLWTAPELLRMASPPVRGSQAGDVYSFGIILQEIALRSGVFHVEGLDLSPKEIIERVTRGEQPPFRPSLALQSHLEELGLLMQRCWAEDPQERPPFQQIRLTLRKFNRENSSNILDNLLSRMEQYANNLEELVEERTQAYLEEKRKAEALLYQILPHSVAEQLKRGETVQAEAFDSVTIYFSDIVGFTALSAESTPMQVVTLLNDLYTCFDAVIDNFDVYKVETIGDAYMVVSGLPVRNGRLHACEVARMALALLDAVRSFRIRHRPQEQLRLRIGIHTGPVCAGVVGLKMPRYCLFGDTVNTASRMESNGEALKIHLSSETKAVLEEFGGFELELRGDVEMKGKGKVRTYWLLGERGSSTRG
#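 Compound pre-incubated 30 min at room temperature on GloSensor-loaded HEK293 cells stably carrying hNpr1 and the pGS-40F cGMP biosensor. Stimulation uses hNppA at 0.1 nM final; luminescence is taken at baseline and 20 min post-agonist.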
# HEK cytotox – kills HEK 293 cells | Potency, µM (top dose mostly 115 µM), for the others: at the highest dose activity change, negative = cytotoxicity, usual class: inhibitors | 6.6% of 94,000 active | HEK 293 viability, ATP luminescence (CellTiter-Glo), 48-72 h; further: nearly all actives have a fitted effect of over 60% in size
#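 Read-out: CellTiter-Glo ATP luminescence. Cells: HEK 293, 250 cells/well. Exposure: 48 or 72 hr, 37 degree Celsius.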
# * hit, by the source's call; i = inactive; ? = inconclusive; nt = no result given; ! = not active in a repeat; [ ] = dose if it differs, or a comment. Compounds with a hit are over-represented: about 11% of the library has one in this group of screens. Unless noted, the call rests on the fitted dose curve; in most records, active means well fitted curve in the direction sought with a large enough effect; inconclusive means small, poorly fitted or top-dose-only effect, or another doubt; inactive means no such curve, though single readings can be large; an effect the other way counts as inactive or inconclusive. On the % scale 0 is the no-effect control and ±100 the full control effect; potency means the concentration at half of the fitted maximal effect.
SMILES,3T3 cytotox,Luciferase inh,NPR1 antag,HEK cytotox
COc1ccc(Nc2ccc3ncn(-c4ccccc4)c(=O)c3n2)cn1,100µM*,i,5%[70.6 µM],100µM*
Cc1ccc(C2Cn3nnc(C(=O)N4CCN(C(=O)c5cccc(N(C)C)c5)CC4)c3CO2)cc1 (stereo unspecified),-19%,?,?,18µM*
CC(=O)NCCNC(=O)[C@@H]1Cc2cn(Cc3cc(C)on3)c3cccc(c23)[C@H](CC(C)C)N1,-8%,i,4%,?
O=C1c2cnc(-c3ccc(CO)cc3)nc2OCCN1Cc1ccc(F)cc1F,?,?,-16%[70.6 µM],89µM*
CC1(CNc2ccccc2)COc2ccc(C(=O)NCc3cccs3)cc2N1 (stereo unspecified),?,i,-2%[70.6 µM],100µM*
O=C(NCCc1ccc(Cl)cc1)c1nc2sccn2c1-c1ccc(C(F)(F)F)cc1,20µM*,nt,nt,40µM*
N#Cc1ccccc1CN1CCC([C@@H]2CNC[C@H]2CO)CC1,-20%,i,9%,-12%
c1ccc(CO[C@H]2COCCN(c3nc4ccccc4s3)C2)cc1,?,?,-4%[70.6 µM],112µM*
CCN1C(=O)CCc2cc(NC(=O)c3ccc(OC)cc3C)ccc21,?,25µM*,-2%,71µM*
O=C([C@@H]1C[C@H](F)CN1C(=O)c1ccc(Cl)cc1)N1CCCCC1,i,nt,nt,i
Cc1nc(-c2ccc(F)cc2)n(CC(=O)Nc2cc(F)ccc2F)c(=O)c1CCO,-15%,i,-9%,?
Cn1ncc2c(C(=O)NCc3cccc(C(F)(F)F)c3)cc(-c3cccc(C(F)(F)F)c3)nc21,-4%,nt,nt,-16%
O=C(COc1ccc(F)cc1)N1CCCCC1c1nc(-c2cnccn2)n[nH]1 (stereo unspecified),-18%,nt,nt,i
O=C(C1CCOCC1)N1CCC(Oc2ccccc2-c2nc(-c3ccccc3)no2)C1 (stereo unspecified),?,i,2%,32µM*
O=C(Cn1c(=O)oc2ccccc21)N1CCCC(Cc2noc(-c3ccccc3)n2)C1 (stereo unspecified),-22%,40µM*,7%,?
Fc1ccc(CN2CC[C@H](c3nnc(Cc4ccccc4)o3)C2)cc1F,?,i,0%[70.6 µM],?
Cc1ccc(C(=O)N(C)Cc2ccc(-c3ccccc3)cc2)cc1,?,i,-12%[70.6 µM],89µM*
O=C1NC(=NC2CCCC2)C2(CCN(Cc3ccc(F)cc3)C2)N1c1cccnc1 (stereo unspecified),22µM*,nt,nt,-15%
CC1(c2ccccc2)N(Cc2cccnc2)C(=O)OC12CCN(C(=O)Cc1ccccc1)CC2 (stereo unspecified),?,i,8%,-8%
CCOC(=O)C1(C/C=C/c2ccccc2)CCCN(C(=O)C2CCOCC2)C1 (stereo unspecified),-7%,i,-25%,89µM*
O=C(COc1ccccc1)N1CCOc2ccc(CN3CCc4ccccc4C3)cc2C1,?,i,?,32µM*
COc1ccc(S(=O)(=O)N[C@H]2[C@H](O)[C@H](O)C[C@@H]2c2ccccc2C)cc1,3%[138 µM],i,3%[70.6 µM],5%[172 µM]
COc1cccc(C(=O)NC2CCN(c3nccc(Nc4ccc(C)cc4)n3)CC2)c1,40µM*,nt,nt,?
COc1ccccc1CN1CC(c2noc(-c3sccc3C)n2)CC1=O (stereo unspecified),?,i,8%,40µM*
COc1cc(CNC(=O)c2nc3cccnc3n(CC(C)C)c2=O)cc(OC)c1,-17%,nt,nt,-8%
SMILES,3T3 cytotox,Luciferase inh,NPR1 antag,HEK cytotox
O=C(c1cnccn1)N1CCCC(n2cc(-c3nc(-c4ccccc4)no3)nn2)C1 (stereo unspecified),-17%,i,-20%,-24%
O=C(CCC[C@H]1NC[C@@H]2C[C@H]1CN(Cc1ccccc1)C2)NCc1cc(F)cc(F)c1,?,i,1%,?
CC(=O)N1CCCN(c2ccnc3ccnn23)CC1,-11%[138 µM],nt,nt,-4%[172 µM]
O=C(NCCN1CCOCC1)c1ccc2oc(-c3ccnc(Cl)c3)nc2c1,-21%,nt,nt,-11%
O=C(c1cc(F)ccc1F)N1CCCC(c2nnnn2-c2ccccc2)C1 (stereo unspecified),-28%,nt,nt,-20%
O=C(NC1CCN(Cc2ccc(-c3ccsc3)cc2)C1)c1cccc(Cl)c1 (stereo unspecified),?,nt,nt,45µM*
COCCN1CCOC2(CCN([S+](=O)([O-])c3ccc(F)cc3F)CC2)C1=O,?,i,-8%[70.6 µM],-17%[172 µM]
O=C(COc1ccccc1)N1CCc2c(n(Cc3cccnc3)n(CCc3ccccc3)c2=O)C1,35µM*,i,-5%,-32%
COc1cc(F)ccc1-c1cc2c(ccn2CC2CCN(C)CC2)c(N2CCOCC2)n1,71µM*,i,-2%[70.6 µM],100µM*
O=C(NC1CCCCC1)C1CCCN(Cc2cccc(-c3cccs3)c2)C1 (stereo unspecified),28µM*,nt,nt,?
Cc1ccc(NC(=O)c2ccc(CN3C(=O)NC4(CCOCC4)C3=O)cc2)cc1,3%,16µM*,-24%,?
O=C(c1cc(-c2cccc(C(F)(F)F)c2)c2cccn2n1)N1CCCC1,?,nt,nt,45µM*
COC1CCCN(c2cc(-c3ccc(Cl)cc3)nc3c(C)noc23)C1 (stereo unspecified),?,i,1%[70.6 µM],56µM*
CC1(COc2cccnc2)COc2ccc(C(=O)NCCOc3ccccc3)cc2N1 (stereo unspecified),?,?,8.9µM*,?
CC(C)(C)CN1CCOC[C@H]1c1ncc(-c2cccc(Cl)c2)[nH]1,89µM*,i,-18%[70.6 µM],100µM*
COc1ccc(Nc2cnc3ccc(-c4ccccc4)nn23)cc1,?,?,-12%[70.6 µM],71µM*
O=C(Cc1ccccc1F)Nc1ccc2c(c1)CN(C(=O)[C@H]1CCCN1)CC2,-22%,i,1%,-4%
C=CCC1(CO)CCCN(Cc2cc(C3CCCCC3)no2)C1 (stereo unspecified),?,i,-16%,40µM*
COc1ccc(Nc2cnc3ccc(-c4ccccc4)nn23)cn1,40µM*,?,-3%[70.6 µM],45µM*
O=C1Cc2c(-c3cccc4ccccc34)n[nH]c2CN1CCc1ccncc1,?,i,-5%[70.6 µM],79µM*
CC(C)(C)OC(=O)N1CC(Nc2ccc(O)cc2)C1,28µM*!,nt,nt,45µM*
CN(Cc1cccc(C(F)(F)F)c1)C(=O)Nc1ccc(Cl)cc1,20µM*,i,-7%,40µM*

# Screens deposited in PubChem by National Center for Advancing Translational Sciences (NCATS).
